The list is not random: actives were taken first. Their share in the collection is about 27%.
CYP2C9 inh: inhibitors of human CYP2C9 | actives 20% (n = 96,000) | inhibition, % at 5 µM | CYP2C9 Supersomes, luciferin-H conversion, luminescence | AID 777 | P11712;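 active = blocking of liver enzyme CYP2C9 beyond about 50% at 5 µM, limit read from the data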
CYP2C9 activ: increases human cytochrome P450 2C9 activity; P11712; activation factor at 5 µM; recombinant CYP2C9, luciferin-H conversion, luminescence; active compounds read high; factor 1 = untreated enzyme, 0 = blocked; actives 1.4% (n = 96,000);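 active = activation factor of 2 or more for CYP2C9 at a 5 µM dose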;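 note: 0 = sulfaphenazole-blocked wells and 1 = vehicle-only wells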
CYP2C19 activ: activators of human cytochrome P450 2C19 | P33261 | recombinant CYP2C19, luciferin-H EGE luminescence; active compounds read high; 0 = fully inhibited enzyme, 1 = untreated enzyme | activation factor at 5 µM | 96,000 tested, under 10 active;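 active = activation factor of at least 2 at 5 µM in the primary screen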;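 note: 0 = wells with 2.5 mM tranylcypromine and 1 = vehicle-only wells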
CYP2C19 inhib: human CYP2C19 inhibition; P33261; CYP2C19 Supersomes, luciferin-H EGE luminescence, 30 min; inhibition, % at 5 µM; actives 21% (n = 96,000); AID 778;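 active = CYP2C19 inhibition above a set limit at 5 µM in the primary screen, cut at about 50% in these data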;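 note: plate controls were negative control wells for no effect and 2.5 mM tranylcypromine positive control for full effect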
Cav32 inh: human Cav3.2 channel inhibition, primary screen | O95180 | Cav3.2-expressing cells, Fluo-4 calcium fluorescence FDSS; active compounds read low | B-score at 10 µM | actives 4% (n = 100,000);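 active = single-dose well whose peak fluorescence ratio is a statistical outlier from its plate by either plate-standardised score or position-corrected B-score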
The depositor's hits bear a star; x = no result given.

SMILES	CYP2C9 inh	CYP2C9 activ	CYP2C19 activ	CYP2C19 inhib	Cav32 inh
Cc1cc(C)cc(Nc2ncc3c(n2)CCCC3=O)c1	2	1	0.9	8	0.7
NC(=O)c1ccc(C(F)(F)F)n(Cc2ccc(Cl)cc2)c1=O	22	0.8	0.5	51*	1
CCn1c(SCC(=O)Nc2sc3c(c2C#N)CCC(C(C)(C)C)C3)nnc1-c1ccco1 (stereo unspecified)	33	0.7	0.8	18	-0.16
COc1ccc(NC(=O)c2ccc3c(c2)OCO3)cc1Cl	-25	1.2	0.8	17	0.42
CCOc1cc(S(=O)(=O)N2CCN(Cc3ccccc3)CC2)ccc1Br	41	0.6	0	97*	x
CCOC(=O)C1CCN(c2nnc(N3CCCC3=O)s2)CC1	-15	1.2	1.1	-13	1.1
COC(=O)C1=C(C(=O)OC)[C@@H]2N(C)c3ccccc3[C@@]23C[C@@H](C(=O)OC)N(C(=O)c2cc(C)oc2C)C3=N1	x	x	x	x	-0.2
O=C1C2CC=CCC2C(=O)N1c1cccc(OS(=O)(=O)c2ccc3ccccc3c2)c1 (stereo unspecified)	-63	1.6	1	3	1.4
O=C(CCc1nc2ccccc2c(=O)[nH]1)N1CCN(C/C=C/c2ccccc2)CC1	52*	0.5	0.7	33	2.2
O=C1N[C@@H](Cc2cn(S(=O)(=O)c3c(F)c(F)c(F)c(F)c3F)c3ccccc23)C(=O)N[C@H]1Cc1ccccc1	x	x	x	x	0.39
COc1ccccc1NC(=O)CN1CCN(c2ccc(Cl)cc2)CC1	32	0.7	0.6	41	0.17
N#Cc1cc2c(nc1SCC1COc3ccccc3O1)CCC2 (stereo unspecified)	34	0.7	0.8	23	-6.2*
N#Cc1ccc(-c2ccccc2)nc1SCC(=O)c1cccc(Cl)c1	63*	0.4	0.7	31	-0.54
O=C(CSc1nnc(CNC(=O)c2c(F)cccc2Cl)o1)c1ccccc1	x	x	x	x	0.17
COc1cc(/C=N/NC(=Nc2ccc(C)cc2)c2nc3ccccc3s2)ccc1O	94*	0.1	0.8	24	-0.036
COc1ccc(CN2CCN(S(=O)(=O)c3ccccc3)CC2)c(OC)c1	60*	0.4	0.5	52*	-0.021
O=C(/C=C/c1ccc(O)cc1)c1ccc(NC2=C(N3CCCCC3)C(=O)c3ccccc3C2=O)cc1	49	0.5	0.3	69*	0.0081
C=C1CCN([C@@H](CC(C)C)C(=O)NCc2ccco2)S(=O)(=O)c2ccccc21	x	x	x	x	0.46
COc1ccccc1NCC(O)Cn1c2ccccc2c2ccccc21 (stereo unspecified)	77*	0.2	0.3	69*	-1.3
CCC(=O)Oc1ccc(C/C(=N\O)c2ccc(O)cc2O)o1	96*	0	0	96*	-2.4
COc1ccc(/C=N/NC(=O)CC(=O)NCCc2ccccc2)cc1OC	8	0.9	0.7	33	0.02
COc1cc(O)cc2cc3c(c(O)c12)C(=O)CC(C)(O)O3 (stereo unspecified)	x	x	x	x	0.67
CCCOc1ccc(N2C(=O)C3ON(c4ccccc4)C(c4ccc(O)c(OC)c4)C3C2=O)cc1 (stereo unspecified)	46	0.5	0.7	33	x
Cc1ccc(OCC(O)CNC(=O)c2ccccc2C(=O)O)cc1 (stereo unspecified)	4	1	1	0	0.76
CC1C(=O)C(C)C(c2ccco2)NC1c1ccco1 (stereo unspecified)	-29	1.3	0.1	94*	-2.8
SMILES	CYP2C9 inh	CYP2C9 activ	CYP2C19 activ	CYP2C19 inhib	Cav32 inh
COc1ccc(-c2cc(=O)n(-c3nc4ccccc4[nH]3)[nH]2)cc1	28	0.7	1.2	-22	-1.2
CCn1c(-c2cccnc2Cl)nc2cc(Cl)c(Cl)cc21	67*	0.3	0.5	50	-0.33
O=C(O)C(=O)/C(=C\c1cccc2ccccc12)c1ccc2ccccc2n1	15	0.8	1	5	-5.5*
COC(=O)CNC(=O)c1ccccc1	x	x	x	x	1
COC(=O)C1=NN(c2ccccc2)C2(S1)SC(C(C)=O)=C(C)N2c1ccccc1 (stereo unspecified)	58*	0.4	0.8	24	-3
CCOc1ccc(N(CC(=O)Nc2nccs2)S(=O)(=O)c2c(C)noc2C)cc1	64*	0.4	0.3	71*	-0.13
COc1ccc(-n2c(=O)cc(N3CC(C)OC(C)C3)[nH]c2=O)cc1 (stereo unspecified)	6	0.9	0.9	6	0.46
COc1cccc(N2CCN(c3ncnc4c3[nH]c3ccc(F)cc34)CC2C)c1 (stereo unspecified)	60*	0.4	0.4	59*	-6.1*
COCCOC(=O)C1=C(C)NC(C)=C(C(=O)OC(C)C)C1c1cccc([N+](=O)[O-])c1 (stereo unspecified)	x	x	x	x	-0.45
Cc1ccc(S(=O)(=O)NC(=O)NCc2ccccn2)cc1	5	1	1	0	0.49
CNc1nc(C)cc(C)c1S(=O)(=O)c1ccc(Cl)cc1	-42	1.4	0.3	66*	-2.5
O=C(NCc1ccco1)C1CC(=O)N(c2ccc(O)cc2)C1 (stereo unspecified)	-147	2.5*	1	-5	x
CCn1c2ccccc2c2cc(NC(=O)C(C)Oc3ccc(OC)cc3)ccc21 (stereo unspecified)	48	0.5	0.3	69*	-1.4
Cc1cc(=O)oc2cc(OCC(=O)N3CCc4ccccc4C3)ccc12	25	0.8	0.5	45	1
O=C(CN1CCOc2ccccc21)NCc1ccco1	41	0.6	0.5	46	-0.08
COC(=O)c1ccc(N2C(=O)CC(N3CCN(c4ccccc4)CC3)C2=O)cc1 (stereo unspecified)	x	x	x	x	-0.41
CC(C)Oc1ccc(C(=O)N/N=C/c2ccc(-c3ccc(S(=O)(=O)Nc4ncccn4)cc3)o2)cc1	84*	0.2	0.8	19	0.81
CN(C)c1ccc(/C=C(/NC(=O)c2ccccc2)C(=O)N/N=C/c2ccc([N+](=O)[O-])c(O)c2)cc1	31	0.7	1	1	-1.4
COc1cccc(CNc2nc3nc(C)cc(=O)n3[nH]2)c1	4	1	1.1	-7	0.2
CC(=O)O[C@@H]1[C@@]2(C)O[C@H]2CC[C@]23O[C@H]2[C@H](OC3=O)C2=C(C)C(=O)O[C@@]21O	x	x	x	x	-0.46
CCCCOc1ccc(OCCCN2CCOCC2)cc1	x	x	x	x	0.45
CC(=O)Nc1ccc(NS(=O)(=O)c2cn(C)c(=O)n(C)c2=O)cc1	-15	1.2	1.2	-17	1.4
O=C(CCCC(=O)NCC1CCCO1)NCC1CCCO1 (stereo unspecified)	-20	1.2	1.1	-11	0.77
Cc1cccc(Oc2ncnc3oc(-c4ccccc4)cc23)c1C	54*	0.5	0.7	28	x
COc1ccccc1NC(=O)CN1CCN(C2c3ccccc3-c3ccccc32)CC1	96*	0	0.2	81*	-2.3
CC(=O)c1cn(CC(=O)NCc2cccnc2)c2ccccc12	83*	0.2	0.2	77*	0.12
COc1cccc(N2CC34C=CC(O3)C(C(=O)O)C4C2=O)c1 (stereo unspecified)	10	0.9	1.2	-16	0.37
CCOC(=O)N1CCN(C(=O)CSCc2nc(-c3ccccc3C)oc2C)CC1	36	0.6	0.4	59*	0.46
Nc1nonc1-c1noc(-c2ccccc2Br)n1	0	1	0.3	67*	x
